“And” between values parts separate entries of the source, which are not always exact repeats. Equal values may be shown once. Results filed as inconclusive are left out. The source made the active and inactive calls. Unless noted, calls come from the whole dose curve.
Experiments:
[1] = molecular target: Bile acid receptor (Homo sapiens) (UniProt Q96RI1); assay: qHTS assay for small molecule agonists of farnesoid X receptor signaling (AID 588527); conditions: HEK293T FXR-UAS-bla, beta-lactamase ratio, 16 h; activation: stronger effect = higher value;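 note: series mostly up to about 77 µM; 0% = vehicle basal and 100% = reference agonist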
Chain of Bile acid receptor (Homo sapiens) (Q96RI1 whole entry, looked up): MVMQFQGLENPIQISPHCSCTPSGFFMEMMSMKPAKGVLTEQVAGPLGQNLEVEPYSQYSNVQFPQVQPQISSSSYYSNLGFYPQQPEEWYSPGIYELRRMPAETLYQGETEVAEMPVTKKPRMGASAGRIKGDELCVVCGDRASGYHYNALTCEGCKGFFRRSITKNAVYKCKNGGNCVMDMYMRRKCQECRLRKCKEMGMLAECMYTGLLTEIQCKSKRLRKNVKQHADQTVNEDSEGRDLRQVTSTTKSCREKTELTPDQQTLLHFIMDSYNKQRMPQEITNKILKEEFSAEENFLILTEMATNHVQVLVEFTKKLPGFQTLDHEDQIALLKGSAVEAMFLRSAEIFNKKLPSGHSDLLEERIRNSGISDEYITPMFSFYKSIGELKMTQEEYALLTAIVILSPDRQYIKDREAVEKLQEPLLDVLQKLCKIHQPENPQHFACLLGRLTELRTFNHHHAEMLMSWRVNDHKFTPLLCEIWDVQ
How it was run: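 FXR-UAS-bla HEK293T, 10% dialyzed FBS; cpds up to 92 uM titration, 16 h 37 C; CCF4 dye 2 h RT; fluorescence. Normalized to chenodeoxycholic acid 100 uM (100%) and DMSO (0%); Hill fit gives EC50, efficacy.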

[2] = molecular target: Nuclear receptor ROR-gamma (Homo sapiens) (UniProt P51449); assay: qHTS assay for small molecule antagonists of the retinoid-related orphan receptor gamma (ROR-gamma) signaling pathway (AID 651802; active = well fitted curve in the direction sought with a large enough effect; an effect the other way counts as inactive or inconclusive;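 note: CHO cells with doxycycline-induced ROR-gamma expression; series mostly up to about 92 µM; % is set by controls: 0 for no effect and ±100 for the full control effect; nearly all actives have a fitted effect of over 60% in size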)
How it was run: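 Steps: cells dispensed; compound or DMSO transferred by pin tool; doxycycline added to induce the ROR response element-driven luciferase; plates held 16hr at 37C; ONE-Glo added and luminescence measured.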

[3] = molecular target: Cytochrome P450 3A4 (Homo sapiens) (UniProt P08684); assay: qHTS Assay for Activators of Cytochrome P450 3A4 (AID 885; active = well fitted curve in the direction sought with a large enough effect; an effect the other way counts as inactive or inconclusive; note: nearly all actives have a fitted effect of over 65% in size)
Chain of Cytochrome P450 3A4 (Homo sapiens) (P08684 whole entry, looked up): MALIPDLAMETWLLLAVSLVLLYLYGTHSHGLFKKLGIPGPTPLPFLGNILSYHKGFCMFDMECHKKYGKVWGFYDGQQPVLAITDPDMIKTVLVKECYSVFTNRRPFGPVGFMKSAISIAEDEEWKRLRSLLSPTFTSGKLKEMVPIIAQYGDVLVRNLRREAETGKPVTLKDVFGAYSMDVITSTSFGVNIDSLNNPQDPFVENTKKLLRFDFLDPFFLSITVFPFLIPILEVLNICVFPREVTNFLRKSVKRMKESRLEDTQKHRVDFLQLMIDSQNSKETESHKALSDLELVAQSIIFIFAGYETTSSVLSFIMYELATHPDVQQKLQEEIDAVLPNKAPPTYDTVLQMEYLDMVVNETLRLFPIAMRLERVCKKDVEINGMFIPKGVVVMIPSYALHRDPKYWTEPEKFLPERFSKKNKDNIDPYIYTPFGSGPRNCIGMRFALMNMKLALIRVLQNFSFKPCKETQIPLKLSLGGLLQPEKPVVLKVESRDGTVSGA
How it was run: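 CYP3A4 activity: Luciferin-PPXE O-dealkylation, 25uM substrate, 200mM KPO4, RT throughout. Read-out is luciferase luminescence; higher values reflect activation.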

[4] = molecular target: Peroxisome proliferator-activated receptor delta (Homo sapiens) (UniProt Q03181); assay: qHTS assay for small molecule agonists of peroxisome proliferator-activated receptor delta signaling (AID 588534);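 note: 0% = DMSO basal wells and 100% = positive control agonist at 10 µM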
Chain of Peroxisome proliferator-activated receptor delta (Homo sapiens) (Q03181 whole entry, looked up): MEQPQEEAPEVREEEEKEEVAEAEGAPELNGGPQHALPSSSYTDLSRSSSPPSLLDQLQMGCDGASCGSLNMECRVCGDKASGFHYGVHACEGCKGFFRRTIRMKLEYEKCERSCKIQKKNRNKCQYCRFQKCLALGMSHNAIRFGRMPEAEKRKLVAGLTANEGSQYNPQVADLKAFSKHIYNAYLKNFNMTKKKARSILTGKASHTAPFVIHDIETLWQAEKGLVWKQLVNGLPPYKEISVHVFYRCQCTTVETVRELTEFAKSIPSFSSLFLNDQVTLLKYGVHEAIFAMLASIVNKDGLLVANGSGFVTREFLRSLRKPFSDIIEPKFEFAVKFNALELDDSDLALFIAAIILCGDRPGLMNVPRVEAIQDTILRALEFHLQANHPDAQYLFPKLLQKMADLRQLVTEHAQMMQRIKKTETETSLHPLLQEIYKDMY
How it was run: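 Agonist-mode qHTS; reporter cells, 5 hrs 37 C pre-incubation; compound titration, 18 hrs 37 C; CCF4 dye, 2 hrs RT; fluorescence read. EC50/efficacy via Hill fit.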

[5] = molecular target: Glucocorticoid receptor (Homo sapiens) (UniProt P04150); assay: qHTS assay for small molecule agonists of glucocorticoid receptor signaling (AID 588532; active = well fitted curve in the direction sought with a large enough effect in the signal ratio, with a control signal flat; the % refers to the signal ratio;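 note: 100% = dexamethasone at 0.1 µM and 0% = DMSO only wells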); conditions: HeLa MMTV-bla, beta-lactamase ratio, agonist, 18 h; activation: stronger effect = higher value, percent of dexamethasone control, DMSO zero
Chain of Glucocorticoid receptor (Homo sapiens) (P04150 whole entry, looked up): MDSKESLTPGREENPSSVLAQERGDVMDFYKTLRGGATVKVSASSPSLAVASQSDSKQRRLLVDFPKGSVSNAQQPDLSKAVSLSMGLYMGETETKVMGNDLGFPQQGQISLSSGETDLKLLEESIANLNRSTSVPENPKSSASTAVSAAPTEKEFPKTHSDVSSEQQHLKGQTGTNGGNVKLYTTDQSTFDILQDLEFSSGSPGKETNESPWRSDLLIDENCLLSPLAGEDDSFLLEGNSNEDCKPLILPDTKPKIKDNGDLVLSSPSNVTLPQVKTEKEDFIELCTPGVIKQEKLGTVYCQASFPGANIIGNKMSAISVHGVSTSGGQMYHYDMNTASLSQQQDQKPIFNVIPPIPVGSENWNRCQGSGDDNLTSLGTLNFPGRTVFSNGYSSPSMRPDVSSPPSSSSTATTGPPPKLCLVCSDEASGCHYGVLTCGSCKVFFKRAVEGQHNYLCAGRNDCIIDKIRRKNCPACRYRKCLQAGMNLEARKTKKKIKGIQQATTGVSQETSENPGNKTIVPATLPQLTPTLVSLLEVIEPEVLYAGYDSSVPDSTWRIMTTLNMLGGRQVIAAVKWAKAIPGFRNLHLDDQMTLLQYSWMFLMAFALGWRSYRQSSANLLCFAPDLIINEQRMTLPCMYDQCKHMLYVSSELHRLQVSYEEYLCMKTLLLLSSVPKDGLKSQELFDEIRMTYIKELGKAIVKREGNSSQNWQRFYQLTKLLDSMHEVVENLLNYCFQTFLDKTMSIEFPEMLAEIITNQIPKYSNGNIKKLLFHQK
How it was run: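 Cells were plated and rested 3-5 h at 37 C, compounds were added in titration and incubated 18 h, then CCF4 substrate was loaded for 2 h at RT before reading blue/green fluorescence. EC50 came from Hill-equation fitting.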

[6] = molecular target: Glucocorticoid receptor (Homo sapiens) (UniProt P04150); assay: qHTS assay for small molecule antagonists of glucocorticoid receptor signaling (AID 588533; active = well fitted inhibition curve with a large enough effect in the signal ratio, with a control signal flat, not every such curve was filed as active; the % refers to the signal ratio; note: % is set by controls: 0 for no effect and ±100 for the full control effect)
How it was run: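 Antagonist-mode qHTS: compound titrations added to GRE-bla HeLa cells, then dexamethasone 2 nM final; 18 h, 37 C. CCF4 FRET fluorescence normalized to dexamethasone and DMSO; IC50 from Hill fit.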

[7] = qHTS assay for small molecule antagonists of peroxisome proliferator-activated receptor delta signaling (AID 588535; active = well fitted inhibition curve with a large enough effect in the signal ratio, with a control signal flat, not every such curve was filed as active; the % refers to the signal ratio;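 for max response: cells co-treated with a PPAR-delta agonist as stimulator during compound exposure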); conditions: HEK293T PPARd-UAS-bla, beta-lactamase FRET ratio, 18 h; 460 nm channel
How it was run: (§1)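 Fluorescence from CCF4-loaded GeneBLAzer PPAR-delta-UAS-bla HEK293T cells (2 hrs RT loading) quantified reporter inhibition after an 18 hr, 37 C compound exposure across a titration.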

[8] = molecular target: Peroxisome proliferator-activated receptor delta (Homo sapiens) (UniProt Q03181); assay: as above
How it was run: as §1

[9] = molecular target: Peroxisome proliferator-activated receptor gamma (Homo sapiens) (UniProt P37231); assay: qHTS assay for small molecule agonists of peroxisome proliferator-activated receptor gamma signaling (AID 588536; active = well fitted curve in the direction sought with a large enough effect in the signal ratio, with a control signal flat, not every such curve was filed as active; the % refers to the signal ratio;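 note: 0% = DMSO basal wells and 100% = rosiglitazone at 2 µM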)
Chain of Peroxisome proliferator-activated receptor gamma (Homo sapiens) (P37231 whole entry, looked up): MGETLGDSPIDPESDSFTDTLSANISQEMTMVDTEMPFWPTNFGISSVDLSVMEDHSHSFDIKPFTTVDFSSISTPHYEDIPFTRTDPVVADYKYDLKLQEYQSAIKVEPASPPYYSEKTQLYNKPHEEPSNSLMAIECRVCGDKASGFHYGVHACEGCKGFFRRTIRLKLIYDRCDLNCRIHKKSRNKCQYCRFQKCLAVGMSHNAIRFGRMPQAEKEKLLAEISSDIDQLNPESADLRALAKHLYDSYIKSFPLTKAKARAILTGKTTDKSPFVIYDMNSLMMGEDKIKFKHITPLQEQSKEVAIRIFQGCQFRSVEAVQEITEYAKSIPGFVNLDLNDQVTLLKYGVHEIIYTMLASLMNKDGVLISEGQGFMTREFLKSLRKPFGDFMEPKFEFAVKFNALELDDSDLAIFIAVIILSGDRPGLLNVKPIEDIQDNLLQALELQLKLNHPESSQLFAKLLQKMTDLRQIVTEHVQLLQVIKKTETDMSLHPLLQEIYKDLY
How it was run: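 Compound treatment: 16 h, 37 C, HEK293 GeneBLAzer cells. Detection: CCF4, 2 h RT. Values: Hill-fit EC50, efficacy as % of 2 uM rosiglitazone.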

[10] = molecular target: Peroxisome proliferator-activated receptor gamma (Homo sapiens) (UniProt P37231); assay: qHTS assay for small molecule antagonists of peroxisome proliferator-activated receptor gamma signaling (AID 588537; active = well fitted inhibition curve with a large enough effect in the signal ratio, with a control signal flat, not every such curve was filed as active; the % refers to the signal ratio;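 note: reporter cells co-stimulated with 50 nM rosiglitazone agonist during compound treatment; % of control where 0% means no effect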)
How it was run: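 Fluorescence at 460 and 530 nm (405 nm excitation) reported beta-lactamase cleavage of CCF4 after 2 h room-temperature loading. HEK293 reporter cells in 1% charcoal/dextran-treated FBS had received compound and rosiglitazone for 16 h.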

[11] = molecular target: Vitamin D3 receptor (Homo sapiens) (UniProt P11473); assay: qHTS assay for small molecule antagonists of vitamin D receptor signaling (AID 588541);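 note: receptor activated by calcitriol during compound treatment; series mostly up to about 77 µM; % is set by controls: 0 for no effect and ±100 for the full control effect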
Chain of Vitamin D3 receptor (Homo sapiens) (P11473 whole entry, looked up): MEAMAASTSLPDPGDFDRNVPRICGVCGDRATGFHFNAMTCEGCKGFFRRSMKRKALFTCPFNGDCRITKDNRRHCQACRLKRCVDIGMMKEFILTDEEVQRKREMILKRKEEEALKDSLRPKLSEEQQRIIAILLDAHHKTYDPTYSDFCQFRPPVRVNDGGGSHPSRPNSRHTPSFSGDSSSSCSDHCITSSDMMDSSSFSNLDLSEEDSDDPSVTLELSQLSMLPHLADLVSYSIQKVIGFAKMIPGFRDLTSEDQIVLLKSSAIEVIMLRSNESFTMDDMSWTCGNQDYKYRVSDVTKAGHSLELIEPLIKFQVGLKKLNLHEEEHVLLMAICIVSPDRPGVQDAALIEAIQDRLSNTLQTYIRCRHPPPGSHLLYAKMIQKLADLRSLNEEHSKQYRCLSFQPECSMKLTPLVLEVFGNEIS
How it was run: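 VDR-UAS-bla HEK293T cells in 2% charcoal-stripped FBS were stimulated with 1-alpha,25-dihydroxyvitamin D3 (3 nM final) plus compound for 16 h at 37 C. The beta-lactamase CCF4 readout was normalized to 50 nM agonist and DMSO, and Hill fits gave IC50.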

[12] = molecular target: Vitamin D3 receptor (Homo sapiens) (UniProt P11473); assay: qHTS assay for small molecule agonists of vitamin D receptor signaling (AID 588543);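 note: 0% = DMSO basal and 100% = reference agonist control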
How it was run: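 Reporter cells (HEK293T, VDR-UAS-bla) were seeded in medium with 2% charcoal-stripped serum and incubated 5 h, then compounds in concentration series were added for 16 h at 37 °C. Stimulation was scaled between DMSO basal and 50 nM 1α,25-dihydroxyvitamin D3.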

[13] = qHTS assay for small molecule agonists of retinoid X receptor alpha signaling (AID 588544); conditions: HEK293T RXRa-UAS-bla, beta-lactamase reporter, 18 h; 530 nm emission;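 for activation: 0% = DMSO basal wells and 100% = reference agonist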
[14] = molecular target: Retinoic acid receptor RXR-alpha (Homo sapiens) (UniProt P19793); assay: as above
Chain of Retinoic acid receptor RXR-alpha (Homo sapiens) (P19793 whole entry, looked up): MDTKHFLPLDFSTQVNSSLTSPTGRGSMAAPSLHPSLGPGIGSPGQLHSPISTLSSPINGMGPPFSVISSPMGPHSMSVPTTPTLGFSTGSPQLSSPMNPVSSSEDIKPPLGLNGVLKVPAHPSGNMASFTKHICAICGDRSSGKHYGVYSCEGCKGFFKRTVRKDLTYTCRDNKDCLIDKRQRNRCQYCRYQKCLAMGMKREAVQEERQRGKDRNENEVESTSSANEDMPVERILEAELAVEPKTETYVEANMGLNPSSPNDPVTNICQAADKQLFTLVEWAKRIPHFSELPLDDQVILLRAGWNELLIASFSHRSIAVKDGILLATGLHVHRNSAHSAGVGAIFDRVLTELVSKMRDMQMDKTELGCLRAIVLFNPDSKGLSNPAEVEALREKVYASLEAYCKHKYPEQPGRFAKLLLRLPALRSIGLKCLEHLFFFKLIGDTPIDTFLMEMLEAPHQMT

[15] = molecular target: Thyroid hormone receptor beta (Homo sapiens) (UniProt P10828); assay: qHTS assay for small molecule agonists of thyroid hormone receptor beta signaling (AID 588545)
Chain of Thyroid hormone receptor beta (Homo sapiens) (P10828 whole entry, looked up): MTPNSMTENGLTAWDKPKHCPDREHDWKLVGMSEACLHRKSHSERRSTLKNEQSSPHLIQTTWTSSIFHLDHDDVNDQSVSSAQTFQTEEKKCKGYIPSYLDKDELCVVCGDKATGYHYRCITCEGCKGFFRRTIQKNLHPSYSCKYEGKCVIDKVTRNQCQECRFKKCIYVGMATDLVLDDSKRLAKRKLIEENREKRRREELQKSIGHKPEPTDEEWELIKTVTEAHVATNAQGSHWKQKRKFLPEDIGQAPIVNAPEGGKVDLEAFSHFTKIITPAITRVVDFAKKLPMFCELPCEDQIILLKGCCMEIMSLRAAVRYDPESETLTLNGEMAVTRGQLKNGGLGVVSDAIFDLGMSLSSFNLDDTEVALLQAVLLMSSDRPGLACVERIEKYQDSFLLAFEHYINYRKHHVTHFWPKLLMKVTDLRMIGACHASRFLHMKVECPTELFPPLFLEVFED
How it was run: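 HEK 293 TR-UAS-bla; agonist mode; 18 hrs, 37 C; CCF4, ex 405/em 460 and 530 nm; norm. T3 10 nM = 100%, DMSO = 0%; Hill fit → EC50, efficacy.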

[16] = qHTS assay for small molecule antagonists of retinoid X receptor alpha signaling (AID 588546; active = well fitted inhibition curve with a large enough effect in the signal ratio, with a control signal flat, not every such curve was filed as active; the % refers to the signal ratio;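 note: cells stimulated with 9-cis-retinoic acid as agonist; % is set by controls: 0 for no effect and ±100 for the full control effect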); conditions: HEK293T RXRa-UAS-bla, beta-lactamase ratio, antagonist mode; measured here: W530 green channel, cytotoxicity proxy
How it was run: (§2)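 Beta-lactamase reporter inhibition, read as CCF4 fluorescence ratio (ex 405, em 460/530 nm) after 2 h at RT. HEK293T UAS-bla cells, 2500/well, were stimulated with 9-cis-RA at 500 or 100 nM final alongside test compound for 18 h at 37 C.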

[17] = molecular target: Retinoic acid receptor RXR-alpha (Homo sapiens) (UniProt P19793); assay: as above; conditions: HEK293T RXRa-UAS-bla, beta-lactamase ratio, antagonist mode
How it was run: as §2

[18] = molecular target: Thyroid hormone receptor beta (Homo sapiens) (UniProt P10828); assay: qHTS assay for small molecule antagonists of thyroid hormone receptor beta signaling (AID 588547; active = well fitted inhibition curve with a large enough effect in the signal ratio, with a control signal flat, not every such curve was filed as active; the % refers to the signal ratio;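 note: cells stimulated with 0.4 nM T3 agonist during compound exposure; series mostly up to about 77 µM; % is set by controls: 0 for no effect and ±100 for the full control effect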); conditions: TR-UAS-bla HEK293, beta-lactamase ratio, antagonist mode, 18 h
How it was run: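 TR-UAS-bla GripTite HEK293 cells in 2% charcoal/dextran FBS medium; compounds 0.59 nM to 92 uM with T3 at 0.4nM final, 18 h at 37 C. Beta-lactamase read by CCF4 fluorescence (460/530 nm); Hill fits gave IC50 and efficacy.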

[19] = qHTS assay for small molecule activators of the p53 signaling pathway (AID 651743; active = well fitted activation curve with a large enough effect in the signal ratio, not every such curve was filed as active; the % refers to the signal ratio; note: potency is the fitted concentration of half-maximal effect; for activation: series mostly up to about 92 µM; % of control where 0% means no effect); conditions: HCT-116 p53RE-bla, beta-lactamase FRET ratio, 16 h; activation: stronger effect = higher value
How it was run: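 Following 16 hours of compound exposure at 37 C, HCT-116 cells bearing the p53RE-bla reporter were loaded with LiveBLAzer B/G FRET substrate for 2 hours at room temperature and fluorescence intensity was recorded.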

[20] = qHTS assay for environmental chemicals that activate the Aryl hydrocarbon Receptor (AhR) signaling pathway (AID 651777; active = well fitted curve in the direction sought with a large enough effect; an effect the other way counts as inactive or inconclusive; note: % of control where 0% means no effect; nearly all actives have a fitted effect of over 15% in size); conditions: 1A2-DRE human hepatoma cells, luciferase, 24 h; activation: stronger effect = higher value
How it was run: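 Human hepatoma 1A2-DRE cells, stably carrying a dioxin response element and CYP1A2 promoter driving luciferase, were exposed to compounds for 24 hr at 37 C and 5% CO2. Luciferase signal was then read after 30 min One-Glo at room temperature.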

[21] = molecular target: Peroxisome proliferator-activated receptor alpha (Homo sapiens) (UniProt Q07869); assay: qHTS assay for small molecule agonists of the peroxisome proliferator-activated receptor alpha (PPARalpha) signaling pathway (AID 651778; active = well fitted curve in the direction sought with a large enough effect; an effect the other way counts as inactive or inconclusive; note: % of control where 0% means no effect); conditions: PathHunter PPARalpha complementation, chemiluminescence, 6 h; max response: stronger effect = higher value
Chain of Peroxisome proliferator-activated receptor alpha (Homo sapiens) (Q07869 whole entry, looked up, the tested form may be a part): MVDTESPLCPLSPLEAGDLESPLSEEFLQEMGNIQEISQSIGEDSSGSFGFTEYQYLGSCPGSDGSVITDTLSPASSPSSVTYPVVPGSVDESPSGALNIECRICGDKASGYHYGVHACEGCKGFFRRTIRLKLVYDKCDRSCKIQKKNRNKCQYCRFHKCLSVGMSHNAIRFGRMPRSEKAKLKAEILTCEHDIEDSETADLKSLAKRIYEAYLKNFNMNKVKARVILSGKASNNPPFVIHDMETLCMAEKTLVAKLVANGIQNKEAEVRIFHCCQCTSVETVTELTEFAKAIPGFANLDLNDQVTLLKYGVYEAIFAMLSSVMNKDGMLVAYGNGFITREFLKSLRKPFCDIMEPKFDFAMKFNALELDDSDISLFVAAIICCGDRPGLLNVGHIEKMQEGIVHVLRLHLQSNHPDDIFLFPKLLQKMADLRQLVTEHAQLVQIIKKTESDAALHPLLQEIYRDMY
How it was run: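 Enzyme-fragment complementation assay in which ligand-bound PPARalpha translocates and forms an active enzyme that generates chemiluminescence. Cells were plated overnight, exposed to compound for 6 hr at 37 C, and then given detection reagent for 60 min at room temperature.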

[22] = qHTS assay for small molecule agonists of the antioxidant response element (ARE) signaling pathway measured by Nrf2-dependant transcriptional activity - cell viability counter screen (AID 720653; active = well fitted curve in the direction sought with a large enough effect in the repeat runs; an effect the other way counts as inactive or inconclusive; note: % is set by controls: 0 for no effect and ±100 for the full control effect); conditions: ARE-bla HepG2 viability, CellTiter-Glo ATP luminescence, 16 h; max response: stronger effect = lower value
How it was run: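 ARE-bla HepG2 cells treated with compounds for 16 h at 37C; this counter screen measures viability as intracellular ATP by CellTiter-Glo luminescence after 30 min at room temperature.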

[23] = qHTS assay for cell viability of HEK293 cells (AID 743288; active = well fitted curve in the direction sought with a large enough effect; an effect the other way counts as inactive or inconclusive; note: % is set by controls: 0 for no effect and ±100 for the full control effect; nearly all actives have a fitted effect of over 50% in size); conditions: ATP luminescence (CellTiter-Glo), 18 h; max response: stronger effect = lower value
How it was run: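 Viable-cell counts were inferred from luciferase-based ATP content in HEK293 cells seeded at 2,000/well, pre-incubated ≥5 h, then dosed with DMSO-solubilised compounds for 18 h at 37 C.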

[24] = qHTS assay for cell viability of the p53RE-bla HCT-116 cell line (AID 743292; active = well fitted curve in the direction sought with a large enough effect; an effect the other way counts as inactive or inconclusive; note: % is set by controls: 0 for no effect and ±100 for the full control effect; nearly all actives have a fitted effect of over 55% in size)
How it was run: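 CellSensor p53RE-bla HCT-116 cells, 4,000/well, preincubated 5 h at 37 C, then exposed to compounds in DMSO for 16 h at 37 C. Viability read as CellTiter-Glo luminescence (intracellular ATP) after 30 min at room temperature.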

[25] = molecular target: Nuclear receptor subfamily 1 group I member 2 (Rattus norvegicus) (UniProt Q9R1A7); assay: qHTS assay for small molecule activators of the rat pregnane X receptor (rPXR) signaling pathway (AID 651751; call rule not given here; note: 0% is about no effect); conditions: rPXR reporter cells, luciferase (One-Glo), 24 h
Chain of Nuclear receptor subfamily 1 group I member 2 (Rattus norvegicus) (Q9R1A7 whole entry, looked up): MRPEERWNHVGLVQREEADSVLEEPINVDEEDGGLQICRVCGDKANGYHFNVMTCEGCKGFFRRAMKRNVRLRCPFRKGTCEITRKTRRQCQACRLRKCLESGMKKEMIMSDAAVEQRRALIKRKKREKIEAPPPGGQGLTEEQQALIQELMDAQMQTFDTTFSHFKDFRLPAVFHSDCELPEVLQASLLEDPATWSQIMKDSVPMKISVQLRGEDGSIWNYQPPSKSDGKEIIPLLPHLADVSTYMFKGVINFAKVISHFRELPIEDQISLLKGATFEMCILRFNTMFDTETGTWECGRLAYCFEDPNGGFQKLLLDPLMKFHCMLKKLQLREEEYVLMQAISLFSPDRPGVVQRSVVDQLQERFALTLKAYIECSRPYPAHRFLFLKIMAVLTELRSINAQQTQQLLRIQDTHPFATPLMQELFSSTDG

[26] = qHTS assay for small molecule activators of the human pregnane X receptor (PXR) signaling pathway (AID 720659; call rule not given here; note: 0% is about no effect)
[27] = qHTS assay for small molecule activators of the nuclear factor-kappa B (NF-kB) signaling pathway (AID 651749; active = well fitted activation curve with a large enough effect in the signal ratio; the % refers to the signal ratio; note: series mostly up to about 77 µM; % of control where 0% means no effect); conditions: NF-kB-bla ME-180 cells, beta-lactamase FRET ratio, 16 h; activation: stronger effect = higher value
How it was run: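 In this qHTS format, compounds acting as activators increase NF-kB-driven beta-lactamase in ME-180 cells, measured as disrupted FRET after 16 hr exposure at 37C and 5% CO2.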

[28] = qHTS assay for small molecule agonists of the antioxidant response element (ARE) signaling pathway measured by Nrf2-dependant transcriptional activity (AID 720636; active = well fitted curve in the direction sought with a large enough effect in the repeat runs; an effect the other way counts as inactive or inconclusive; note: % of control where 0% means no effect)
How it was run: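 ARE-luc HepG2 cells carrying an Nrf2-responsive luciferase reporter were plated in medium with 1% dialyzed FBS, left 6 hr at 37 C to attach, then exposed to compound for 16 hr. Luciferase luminescence was read after ONE-Glo addition.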

NC(N)=S
inactive: activation [1] -0.31% | Potency [2]

CCCCC(CC)COP(=O)(OCC(CC)CCCC)OCC(CC)CCCC (configuration not stated)
inactive: Potency [3] | activation [1] -0.972% | outcome [4]

Cc1cc(C)nc(Nc2ccccc2)n1
1.3%: max response [13]
-19.7%: max response [7]
inactive: activation [5] -19% | Potency [6] | outcome [4] | Potency [8] | Potency [9] | Potency [10] | Potency [11] | outcome [12] | Potency [14] | Potency [15] | max response [17] -45.9% | activity change % (negative = inhibition) [18] -4.91% | activation [19] -0.291% | activation [20] 7.09% | max response [21] 5.23% | max response [22] -4.46% | max response [23] -15.1% | Potency [24] | max response [25] 11.4% | outcome [26]
-7.16%: max response [16]

Nc1ccc(Cl)cc1Cl
inactive: Potency [3] | activation [1] 0.621% and -4.4% | outcome [4]

CCc1nn(C)c(C(=O)NCc2ccc(C(C)(C)C)cc2)c1Cl
inactive: activation [1] 2.45% | outcome [12] | activation [27] 2.69% | activation [20] 6.31% | Potency [28]
active: Potency [19] 355 nM

From PubChem BioAssay (NCATS)
